Consider 58 molecules from PubChem BioAssay AID1259422 (The Scripps Research Institute Molecular Screening Center, 2018).

Hit rate of the full screen: of about 640,000 compounds, about 9,300 (1.5%) were called active. For the sample, actives were picked, then their nearest neighbours and some compounds at random. Values without a mark were called inactive. No stated cut-off is given here; in the data, active means inhibition above about 32%; inactive means the rest.

A short description of the assay: TEAD-YAP interaction inhibition, primary screen, TEAD-YAP interaction inhibitor project, luminescence, HEK-TIYL cells (AID 1259422).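 Further: 0% = median of test compound wells and 100% = reference inhibitor wells.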 The note with it: TEAD-Gal4/YAP UAS-luciferase luminescence, at 9.12 µM, stronger effect = higher value.
Usually inhibition stands for the change of the read-out against control, counted positive when it falls. For `Cn1c2c(c(=O)n(C)c1=O)C(c1ccc(F)cc1)C1=C(COC1=O)N2` (stereo not drawn), the inhibition was 13.2%.

For the molecule `CCc1cc(C)cc(OCC(O)Cn2c(C)nc3ccccc32)c1` (stereo not drawn), the inhibition is 26.7%.

Take `CCN(CC)c1ccc(NC(=O)c2ccccc2O)cc1`: the inhibition is -31.2%. For `CCC(C)N1C(=O)C2C(C(=O)Nc3ccc(F)c(Cl)c3)C3C=CC2(O3)C1C(=O)NC1CCCC(C)C1C` (stereo not drawn), the inhibition is -20.7%. In the case of `Cc1ccc(S(=O)(=O)N2CCCCC2CCNC(=O)C(=O)NCCO)cc1` (stereo not drawn), the inhibition is -1.73%. `Cc1cc(/C=C2\Sc3ccccc3N2C)cc(C)[n+]1CCO`: the inhibition was 73.5% (active). On to `O=C(O)CCNCCC(=O)c1ccccc1`, for which the inhibition is -12.1%. In the case of `Cc1ccc(C2C=C(c3ccc(C(C)C)cc3)Nc3nnnn32)cc1` (stereo not drawn), the inhibition was -3.93%.

For `CNC(=O)c1ccccc1Nc1cc(NC(=O)C(F)(F)c2ccccc2)ncc1C(F)(F)F`, the inhibition was 41.9% (active). For the molecule `CCCCNC(=O)C(=O)NCCC1CCCCN1S(=O)(=O)c1ccc(C)cc1` (stereo not drawn), the inhibition is 50.6% (active). Take `Cc1cccc2c(N)c3c(nc12)CCCC3`: the inhibition is -0.9%. `CC(C)CC(NC(=O)C(Cc1ccccc1)NC(=O)OC(C)(C)C)C(=O)O` (stereo not drawn): the inhibition was 1.85%. Then `CC1=C(C(=O)Nc2nc3ccccc3s2)C(c2ccsc2)C2=C(CCCC2=O)N1` (stereo not drawn), with 12.1%; and `CC(=O)Nc1nc(C)c(-c2csc(Nc3ccc(C)cc3)n2)s1`, with 1.48%; and `Cc1ccc(-c2c(Nc3cccc(F)c3)c(=O)c2=O)cc1C`, with 53.5% (active).

`CCOc1ccc(S(=O)(=O)Nc2cc(C)cc(C)c2)cc1`: the inhibition was -1.15%. `COc1ccc(CNC(=O)CC(C)C)cc1`: the inhibition is -2.6%. Take `c1cncc(-n2cnc(-c3ccnc(Nc4ccc(N5CCOCC5)cc4)c3)n2)c1`: the inhibition was -10.2%. Regarding `CC(=O)Nc1ccc(Nc2nc(N3CCN(c4ccccn4)CC3)nc3c2ncn3-c2ccsc2)cc1`, the inhibition was 19.9%. Then `CCOC(=O)c1c(NC(=O)CSc2nnc(CNC(=O)c3ccc([N+](=O)[O-])cc3)n2CCc2ccccc2)sc2c1CCCCC2`, with -6.86%. In the case of `COc1ccc(/C=C2/C(=O)NN(c3cccc(Cl)c3)C2=O)cc1`, the inhibition was 5.26%.

Consider `Cc1cc(C)nc(N2CCN(S(=O)(=O)c3ccc(C)c(Cl)c3)CC2)n1`, for which the inhibition was 1.94%. Consider `Fc1ccc(Nc2nc(NCC3CCCO3)c3ccccc3n2)cc1` (stereo not drawn), for which the inhibition was 42.1% (active). In the case of `Cc1ccccc1CN1CCN2C(=O)[C@H](Cc3ccc(O)cc3)NC(=O)[C@H]2C1`, the inhibition was 0.18%. Turning to `CC(Nc1nc2c(c(=O)[nH]c(=O)n2C)n1Cc1ccccc1)c1ccccc1` (stereo not drawn), the inhibition is 0.86%. Regarding `CCOC(=O)CC(=O)CSc1ccc2nnc(-c3ccc(Cl)cc3)n2n1`, the inhibition is 1.1%.

Consider `CCOc1ccc(N(C)S(=O)(=O)c2ccc3[nH]cc(C(=O)NCc4cccnc4)c(=O)c3c2)cc1`, for which the inhibition is 3.1%. For the molecule `CC(C)CCNS(=O)(=O)c1ccc2[nH]c3nc4nc(-c5ccc(Br)cc5)cn4nc3c2c1`, the inhibition was 6.91%. Then `Nc1ccc2c(c1)C(=O)C(=O)c1cc(N)ccc1-2`, with 99% (active). For `O=C(NCCCNc1ccc([N+](=O)[O-])cc1Cl)c1ccc(Cl)cc1`, the inhibition was 3.65%. As to `O=C(NCc1ccon1)c1cccc(OC2CCN(C(=O)C3CC3)CC2)c1`, the inhibition is -8.88%. Regarding `O=C(c1c[nH]c(=O)n(-c2ccc(F)c(Cl)c2)c1=O)N1CCCc2ccccc21`, the inhibition was 38.2% (active).

As for `Cc1ccc(-c2noc(CCC(=O)N(C)c3ccccc3Cl)n2)cc1`, the inhibition was 13.7%. In the case of `COc1ccc(CNCc2c(C(=O)O)[nH]c3ccccc23)cc1`, the inhibition is -5.51%. On to `CC(C)N1CCC(N2CCN(Cc3nc(-c4ccccc4)cs3)CC2CCO)CC1` (stereo not drawn), for which the inhibition is -5.11%. Turning to `CCOC(=O)c1cnc2c(C)c(C)ccc2c1NCCCN(C)C`, the inhibition is 81.7% (active). Then `CNC(=O)c1ccccc1Nc1cc(NC(=O)Cc2ccc([N+](=O)[O-])cc2)ncc1C(F)(F)F`, with 78.8% (active); and `Cn1c(SCC(=O)c2ccc([N+](=O)[O-])cc2)nnc1C(F)(F)F`, with 4.67%. With `Cc1c(/C=N\NC(=O)c2cc3ccccc3o2)c2ccccc2n1C`, the inhibition is 49.3% (active). Turning to `O=C1/C(=C/c2ccc(-c3ccc([N+](=O)[O-])cc3)o2)C=C(c2ccccc2)N1c1cccc(Br)c1`, the inhibition is 5.51%. Regarding `O=C(Nc1ccc2c(c1)OCCO2)Nc1nnc(N2CCCCCC2)s1`, the inhibition was -9.25%. `O=C(Oc1cc(-c2ccc(Cl)cc2)c2oc(=O)sc2c1)c1ccccc1`: the inhibition is -3.66%. For `COc1ccc2oc(=O)c(-c3csc(NC(=O)c4ccccc4)n3)cc2c1`, the inhibition is 1.86%. The same measure for `COc1ccccc1N1CCN(c2c(-c3ccc(Cl)cc3)c(=O)c2=O)CC1`: 70.2% (active); for `O=C(Nc1ccccc1C(F)(F)F)c1cc(S(=O)(=O)NC2CCCC2)ccc1F`: 1.13%; for `O=C1NC2(CCN(C(=O)CCn3ncc4ccccc43)CC2)Nc2ccccc21`: -11.1%. For `Cc1cc2nn(-c3ccccc3)nc2cc1NC(=S)NC(=O)c1oc2ccccc2c1C`, the inhibition was 7.4%.

In the case of `CN(C)CCCn1c(-c2ccc(Cl)cc2)csc1=Nc1ccccc1`, the inhibition was 5.26%. Then `COc1ccc(CCNc2nc3ccc(C)cc3n3cnnc23)cc1OC`, with -9.92%; and `Cc1ccc(NC(=O)CN2CCN(c3ccc(Cl)cc3)CC2)cc1Br`, with -5.18%; and `CCCCCCn1c(NNC=O)nc2c1c(=O)[nH]c(=O)n2C`, with 5.98%.

Consider `O=C(Nc1ccc(S(=O)(=O)Nc2nccs2)cc1)c1cc(Cl)cc(Cl)c1`, for which the inhibition is 1.26%. Regarding `CC1CCN(C(=O)c2c[nH]c3ccc(S(=O)(=O)N(C)c4ccc(C(C)C)cc4)cc3c2=O)CC1`, the inhibition was -1.81%. `Oc1ccc(CCNc2nc(Nc3ccncn3)nc3c2ncn3Cc2ccc(C(F)(F)F)cc2)cc1`: the inhibition is -4.85%. In the case of `COc1ccc(CNS(=O)(=O)c2ccc(Oc3ccc(S(=O)(=O)NCc4ccc(OC)cc4)cc3)cc2)cc1`, the inhibition was 55.4% (active).

With `O=C(CCSc1nc(-c2ccccc2)cs1)N1CCOCC1`, the inhibition was -10.1%. Consider `COc1ccc(NC(=O)CS(=O)CC(=O)Nc2ccccc2-c2ccccc2)cc1` (stereo not drawn), for which the inhibition was -6.02%.

For `CNC(=O)c1ccccc1Nc1cc(NC(=O)C2(c3ccccc3)CC2)ncc1C(F)(F)F`, the inhibition is -1.5%.
